This is a sample that favours compounds with a hit; in the whole collection about 4.2% have one here.
FBA Mtb inh = inhibitors of M. tuberculosis fructose-bisphosphate aldolase | purified M. tuberculosis FBA, fluorescence read-out | inhibition, % at 1 µM | actives 2.3% (n = 360,000); in the data active = inhibition above about 27%
BJeLR viability = kills HRASV12-expressing BJeLR cells; AID 1554; actives 0.17% (n = 300,000); BJeLR (HRASV12) viability, CellTiter-Glo ATP luminescence, 48 h; inhibition, % (test concentration not listed); in the data active = inhibition above about 50%
RecA splice inh = Mtb RecA intein splicing inhibition. cell-free RecA intein splicing, fluorescence. inhibition, % (concentration not given with the values). actives 0.75% (n = 290,000). P9WHJ3; in the data active = inhibition above about 30%
GDH-TPI inh = GDH-TPI coupled enzyme inhibition counter-screen; GDH-TPI coupled enzyme counterscreen, NADH absorbance; inhibition, % at 4.8 µM; actives 1.2% (n = 360,000); AID 588335; in the data active = inhibition above about 30%
PrPC TRFRET = cell surface PrPC inhibition, primary TR-FRET screen; P04156; TR-FRET read-out; inhibition, % at 13.8 µM; actives 0.43% (n = 370,000); in the data active = inhibition above about 24%
A number is an active result; . = inactive; / = no result given; + = active, no number.

SMILES | FBA Mtb inh | BJeLR viability | RecA splice inh | GDH-TPI inh | PrPC TRFRET
Cc1ccc(NC(=O)C2CC(=O)N/C(=N/N=C/c3ccco3)S2)cc1C (centres undefined) | . | . | . | 52 | /
FC(F)(F)c1nnc2c(Sc3ccccc3)nc3ccc(Cl)cc3n12 | . | 62 | . | . | .
COC(=O)c1ccc(Cn2ccc3ccc(-c4ccc5ccn(C(=O)c6cccc(OC)c6)c5c4)cc32)cc1 | / | / | / | / | .
COc1cc(/C=N/NC(=S)Nc2cccc(C(=O)O)c2)cc(OC)c1OC | . | . | . | 41 | .
O=C1NCCC/C1=N\Nc1ccc(Br)cc1 | . | . | . | 37 | .
Cc1cccn2cc(-c3ccc(NC(=O)Cc4ccccc4)cc3)nc12 | . | . | . | . | .
Cc1ccccc1-n1c(=O)c(C#N)cc2c(=O)n3ccccc3nc21 | + | . | . | . | .
COc1ccc(-c2cc(-c3nnc4sc(Cc5cccs5)nn34)[nH]n2)cc1 | / | / | / | / | .
Cc1ccc(S(=O)(=O)N2C=C(c3ccccc3)c3ccccc3-c3ccccc32)cc1 | / | / | / | / | .
Cn1c(=O)[nH]c2c(Br)nccc21 | / | / | / | / | .
COc1cccc(-c2cc3nc(-c4ccccc4)cc(=O)n3[nH]2)c1 | 84 | . | . | . | .
O=C(NCc1cccnc1)/C(=C\c1ccc(-c2ccc(Cl)c(Cl)c2)o1)S(=O)(=O)c1ccccc1 | . | . | . | 31 | .
COCCCNC(=O)Cn1cc(/C=C(\C#N)C(=O)NC2CCCC2)c2ccccc21 | . | . | . | 33 | .
CSc1nc(NCCCN(C)C)c2c3c(sc2n1)CN(C)CC3 | / | . | . | / | .
CC(/C=C/c1ccccc1)=N\Nc1nc(-c2ccccc2)cs1 | . | . | . | 32 | .
O=S(=O)(O)c1ccc(Cl)c(Cl)c1 | . | / | / | . | .
COc1cc2c(cc1OC)-c1cc(Nc3ccc4c(c3)OCCO4)nc(=O)n1CC2 | . | . | . | 36 | .
O=[N+]([O-])c1ccc(NN=Cc2cccc([N+](=O)[O-])c2)cc1 | . | / | / | . | .
c1ccc(C2CCC3(CC2)CCC3NCc2cccs2)cc1 (centres undefined) | / | / | / | / | .
CCc1cc(=O)oc2c3c(cc(OCC(=O)NCc4cccnc4)c12)OC(C)(C)CC3 | + | . | . | . | .
CC(C)n1nnnc1C1(C)CN(S(C)(=O)=O)CC(=O)N1Cc1cccc(C(F)(F)F)c1 (centres undefined) | / | / | / | / | .
Cc1cc(=O)oc2ccc(OCc3ccccc3)cc12 | . | . | . | . | .
O=C(O)c1ccccc1NS(=O)(=O)c1ccc(N/N=C/c2ccc(O)c(O)c2)c([N+](=O)[O-])c1 | . | / | / | 46 | .
COc1ccc(-c2cc(C(=O)OCC(=O)NC3CC3)c3ccccc3n2)cc1 | . | / | / | . | .
COc1cc2c(cc1OC)-c1cc(N3CCCCCC3)nc(=O)n1CC2 | . | . | . | 46 | .
SMILES | FBA Mtb inh | BJeLR viability | RecA splice inh | GDH-TPI inh | PrPC TRFRET
COc1ccc2nc(SCC(=O)NN)cc(C)c2c1 | . | . | 42 | . | .
CC(C)(O[C@@H]1O[C@H](CO)[C@@H](O)[C@H](O)[C@H]1O)[C@H]1Cc2cc3ccc(=O)oc3cc2O1 | + | . | . | 33 | .
COc1ccc(/C=C2\CC3(OC(=O)c4ccc(F)cc4)CCCN2C3)cc1 (centres undefined) | / | / | / | / | .
O=C(COc1ccc([N+](=O)[O-])cc1)Nc1ccc(C(=O)NCc2cccnc2)cc1 | . | 63 | . | . | .
Cc1c(/C=N/NC(=O)c2ccc(O)cc2)c2ccccn2c1C(=O)c1ccc(F)cc1 | . | . | . | 32 | .
c1ccc2c(c1)ncc1cccn12 | + | . | . | . | .
CC(=O)c1ccc(N2CCN(S(=O)(=O)c3c(C)[nH]c(C)c3C(=O)N3CCCCC3)CC2)cc1 | . | . | . | 34 | .
Cc1ccc(OCC(=O)N/N=C/C=C/c2ccco2)cc1C | . | . | . | 37 | .
Cc1ccc(Cc2c(-c3ccc(C)cc3)nc3ccc(Br)cn23)cc1 | . | / | / | . | .
CCc1cc(=O)oc2c(CNC(Cc3ccccc3)C(=O)O)c(O)ccc12 (centres undefined) | / | . | . | / | .
Cn1ccc(C(=O)N/N=C/c2cccnc2)n1 | . | . | / | . | .
CCSc1nnc(-c2ccco2)n1C | / | / | / | / | .
N#Cc1ccc(Cn2ccc3ccc(-c4ccc5ccn(C(=O)C6CCCCC6)c5c4)cc32)cc1 | / | / | / | / | .
CCCC/C=C1/[C@@H](C(C)C)N(Cc2ccc3c(c2)OCO3)C2=N[C@H](c3ccccc3)CC(=O)N21 | / | / | / | / | .
C[C@@H]1ON(C)[C@H]2C[C@H]3c4[nH]c5c(-c6cccc(F)c6)cccc5c4CCN3C(=O)[C@@H]12 | / | / | / | / | .
O=C(CN(CCc1ccccc1)S(=O)(=O)c1ccc(Cl)s1)N1CCOCC1 | / | / | / | / | .

Screens as filed in PubChem BioAssay.
